The values below come from the supplement of paper PMC11219838.

In the assay the test system is Meloidogyne hapla J2. The experiment in a line: proportion of mobile M. hapla J2 relative to DMSO control (fraction of DMSO control); higher = more viable, less nematicidal, active = 0.7 or less. Particulars: 60 µM; 5 days; temperature: 20 °C. As to the method: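 DODA library (846 commercial 1,3,4- and 1,2,4-oxadiazole compounds plus commercial nematicide controls) screened at a single dose of 60 µM (0.6% DMSO) in 96-well plates, two biological replicates. Read-outs: C. elegans N2 L1 survival/reproduction score at day 6, 20 °C (0: 0-10 worms, 1: 11-20, 2: 21-50, 3: >50, 4: overgrown/starved). C. elegans daf-2 dauer, D. dipsaci and M. hapla J2 mobility at day 5, 20 °C, and P. penetrans mobility at day 5, 20 °C, each relative to DMSO controls. M. hapla egg hatching at day 12, 25 °C, relative to the mean of 8 DMSO wells on the same plate.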
With `COc1ccc(-c2nc(-c3ccccc3Cl)no2)cc1`, the “proportion of mobile M. hapla J2” value was 0.964 (inactive).
As for `Cc1cnnn1-c1ccc(-c2nc(-c3ccc(Cl)cc3)no2)cc1`, the figure is 0.963 (inactive); as for `c1ccc(-c2nc(C3CCCCC3)no2)cc1`, 0.956 (inactive).
For the molecule `CC(C)(C)c1ccc(OCc2nc(-c3ccccc3)no2)cc1`, the “proportion of mobile M. hapla J2” value was 0.987 (inactive).
Regarding `O=C(CSc1nnc(-c2ccccc2)o1)Nc1cc(C(F)(F)F)ccc1Cl`, the “proportion of mobile M. hapla J2” value is 1.04 (inactive).
On to `Fc1ccc(-c2noc(COc3cccc(Cl)c3)n2)cc1`, for which the “proportion of mobile M. hapla J2” value is 0.908 (inactive).
Turning to `CN(C(=O)CSc1nnc(-c2ccccc2)o1)c1ccccc1`, the “proportion of mobile M. hapla J2” value is 1.02 (inactive).
As for `O=C(CSc1nnc(-c2ccccc2)o1)Nc1ccc2ccccc2c1`, the “proportion of mobile M. hapla J2” value is 1.01 (inactive).
Turning to `COc1cccc(-c2noc(COc3cccc(C)c3)n2)c1`, the “proportion of mobile M. hapla J2” value was 0.995 (inactive).
In the case of `C(=C\c1ccccc1)/CSc1nnc(-c2ccncc2)o1`, the “proportion of mobile M. hapla J2” value was 0.979 (inactive).
Consider `COc1ccc(-c2nnc(SCC(=O)Nc3ccc(Cl)cc3Cl)o2)cc1`, for which the “proportion of mobile M. hapla J2” value was 0.976 (inactive).
The figure for `FC(F)(F)c1cccc(-c2noc(-c3ccc4c(c3)OCO4)n2)c1` is 1.06 (inactive); for `Cc1c(C(=O)CSc2nnc(-c3ccccc3)o2)c2ccccc2n1C` it is 0.957 (inactive); for `Cc1ccc(OCc2nc(-c3ccccc3)no2)cc1C` it is 1.1 (inactive).
The figure for `COc1ccc(NC(=O)c2ccccc2-c2nc(-c3ccccc3C)no2)cc1` is 0.81 (inactive).
For `Brc1ccc(-c2noc(-c3ccco3)n2)cc1`, the “proportion of mobile M. hapla J2” value was 1.01 (inactive).
As to `c1ccc(-c2noc(CSc3nc4ccccc4[nH]3)n2)cc1`, the “proportion of mobile M. hapla J2” value is 1.05 (inactive).
Regarding `COc1cccc(-c2noc(COc3ccc(Cl)cc3)n2)c1`, the “proportion of mobile M. hapla J2” value is 0.993 (inactive).
With `COc1nc(-c2ccccc2)ccc1-c1noc(-c2ccco2)n1`, the “proportion of mobile M. hapla J2” value was 0.685 (active).
`Cc1ccccc1-c1noc(-c2ccc(F)cc2)n1`: the “proportion of mobile M. hapla J2” value is 0.909 (inactive).
The figure for `O=C(Nc1ccc(-c2noc(COc3ccccc3)n2)cc1)c1ccc(F)cc1` is 1.03 (inactive); for `Brc1ccccc1-c1nc(-c2ccncc2)no1` it is 0.995 (inactive); for `Cc1ccccc1CSc1nnc(-c2ccncc2)o1` it is 0.754 (inactive).
As for `COc1ccccc1-c1noc(-c2ccccc2F)n1`, the figure is 0.91 (inactive); as for `CCOc1ccccc1-c1nc(-c2cccc(C)c2)no1`, 0.982 (inactive).
As to `Cc1ccc(-c2noc(-c3cccc(Br)c3)n2)cc1`, the “proportion of mobile M. hapla J2” value was 1.04 (inactive).
As for `COc1ccc(-c2nnc(SCC(=O)Nc3ccc(Cl)c(Br)c3)o2)cc1`, the figure is 0.933 (inactive).
As for `O=C(CSc1nnc(-c2cccnc2)o1)c1ccc2ccccc2c1`, the “proportion of mobile M. hapla J2” value was 0.74 (inactive).
In the case of `O=C(CSc1nnc(-c2ccco2)o1)Nc1ccc(F)cc1`, the “proportion of mobile M. hapla J2” value is 0.939 (inactive).
As for `Brc1ccc(CSc2nnc(-c3ccco3)o2)cc1`, the “proportion of mobile M. hapla J2” value was 0.995 (inactive).
The figure for `Cc1ncc2c(c1-c1noc(-c3ccccc3)n1)CCC2` is 0.921 (inactive).
As for `Cc1cccc(-c2nnc(SCC(=O)NC(C)c3ccccc3)o2)c1` (stereo not given), the figure is 0.89 (inactive).
Regarding `Clc1ccccc1OCc1nc(-c2cccs2)no1`, the “proportion of mobile M. hapla J2” value is 1.06 (inactive).
The figure for `Cc1cc(C)c(C)c(OCc2nc(-c3cccnc3)no2)c1` is 0.58 (active); for `COC(=O)c1ccc(CSc2nnc(-c3ccncc3)o2)cc1` it is 0.999 (inactive); for `COc1cccc(-c2nnc(SCC(=O)NC3CCCCC3)o2)c1` it is 0.869 (inactive).
In the case of `Cc1ccc(-c2nnc(SCc3ccccc3C#N)o2)cc1`, the “proportion of mobile M. hapla J2” value was 0.937 (inactive).
Regarding `CC1Cc2ccccc2N1C(=O)CSc1nnc(-c2ccccc2)o1` (stereo not given), the “proportion of mobile M. hapla J2” value is 1.03 (inactive).
On to `O=C(CSc1nnc(-c2ccncc2)o1)Nc1cc(Cl)cc(Cl)c1`, for which the “proportion of mobile M. hapla J2” value was 0.948 (inactive).
As for `Clc1ccc(-c2nc(-c3ccccc3Br)no2)cc1`, the “proportion of mobile M. hapla J2” value is 0.984 (inactive).
